This note sets out measurements from ChEMBL document CHEMBL3433997, “St. Jude Leishmania screening dataset” (2016).

What all share (assay type): functional
The target in test [1] is Solute carrier family 2, facilitated glucose transporter member 1 (Homo sapiens) (UniProt P11166). In words: ST_JUDE_LEISH: Cytotoxicity at 2uM final concentration against transgenic Leishmania Mexicana promastigotes LmGLUT1 that are glucose transport deficient and complemented with the human glucose transporter GLUT1. Activity is measured by DNA content using SYBR green in vitro.

The target of test [2] is Hexose transporter 1 (Plasmodium falciparum) (UniProt O97467). In words: ST_JUDE_LEISH: Cytotoxicity at 2uM final concentration against transgenic Leishmania Mexicana promastigotes LmPfHT that are glucose transport deficient and complemented with the Plasmodium falciparum hexose transporter. Activity is measured by DNA content using SYBR green in vitro.
The target of test [3] is Glucose transporter (Leishmania mexicana) (UniProt O61059). In words: ST_JUDE_LEISH: Cytotoxicity at 2uM final concentration against transgenic Leishmania Mexicana promastigotes LmGT2 that are glucose transport deficient and complemented with the L. Mexicana glucose transporter 2. Activity is measured by DNA content using SYBR green in vitro.

Sequence of Solute carrier family 2, facilitated glucose transporter member 1 (Homo sapiens) (P11166 whole entry): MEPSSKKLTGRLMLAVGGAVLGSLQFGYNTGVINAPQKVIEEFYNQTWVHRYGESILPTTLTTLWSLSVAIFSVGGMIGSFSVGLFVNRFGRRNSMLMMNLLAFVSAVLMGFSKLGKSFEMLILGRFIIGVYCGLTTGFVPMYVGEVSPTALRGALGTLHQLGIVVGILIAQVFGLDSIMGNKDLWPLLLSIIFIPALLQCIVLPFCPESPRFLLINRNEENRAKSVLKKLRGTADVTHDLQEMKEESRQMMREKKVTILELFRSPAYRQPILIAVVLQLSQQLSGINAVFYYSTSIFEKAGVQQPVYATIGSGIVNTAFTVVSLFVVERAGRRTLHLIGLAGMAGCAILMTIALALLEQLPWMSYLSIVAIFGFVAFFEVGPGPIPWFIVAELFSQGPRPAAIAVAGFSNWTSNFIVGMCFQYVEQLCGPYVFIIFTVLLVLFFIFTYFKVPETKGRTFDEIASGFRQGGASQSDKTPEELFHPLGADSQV

Turning to `COc1ccc(CNC2CCN(C)CC2)cc1-c1ccc(S(=O)(=O)NCc2ccccc2)c(F)c1`, the inhibition in test [1] was -0.66%; in test [2] it was -0.53%; in test [3], -1.2%.
As to `Cc1cc(N[C@@H](CC(C)C)C(=O)NCCOc2ccccc2)nc(NCCc2ccc(F)cc2)n1`, the inhibition in test [1] was 2.19%; in test [2], 2.57%; in test [3], -0.16%.
As to `NC(=O)c1ccc(NCC(=O)Nc2cccc(-c3cccc(-c4nc5ccccc5[nH]4)c3)c2)cc1`, the figures for the inhibition in test [1], in test [2] and in test [3] were 2.82%, 4.21% and 0.95%, respectively.
`C(=N\Nc1nccc2sc(-c3cccnc3)cc12)/c1ccncc1`: the values for the inhibition in test [1], in test [2] and in test [3] were 5.3%, 5.29% and 1.98%, respectively.
On to `CC(C)(C)c1ccc(NC(=O)c2ccc(CN3CCCN(Cc4ccsc4)CC3)cc2)cc1`, for which the inhibition was found to be 9.06% in test [1], 10.4% in test [2] and 11.9% in test [3].
As to `CC(C)c1ccc(CN(C)CCCCNC(=O)c2ccc(NC(=O)c3ccc(Cl)cc3)cc2)cc1`, the inhibition is -0.05% in test [1], -0.96% in test [2] and -1.07% in test [3].
As to `Cc1ccc2c(Cc3cnc(N)nc3N)cc(C)c(N)c2n1`, the values for the inhibition in test [1], in test [2] and in test [3] were 2.06%, 3.47% and -0.09%, respectively.
With `O=C(CCc1ccccc1)N[C@H](Cc1c[nH]c2ccccc12)C(=O)N1CCC(NCc2ccc3c(c2)Cc2ccccc2-3)CC1`, the inhibition in test [1] came to 7.69%; in test [2], 7.43%; in test [3], 7.1%.
For the compound `O=C(NCCOc1ccccc1)[C@H](Cc1ccccc1)Nc1ccnc(NCC2CCCCC2)n1`, the results for the inhibition in test [1], in test [2] and in test [3] were 2.23%, 1.21% and 0.92%, respectively.
Regarding `Cc1cccc2nc(-c3ccc(-c4ccc(CNCCN5CCNCC5)cc4)s3)[nH]c12`, the results for the inhibition in test [1], in test [2] and in test [3] were 2.77%, 3.12% and 3.22%, respectively.
As for `CN1CCN(c2cc3c(cc2Br)CCN3C(=O)Nc2ccc(-c3cnc4ccccc4c3)cc2)CC1`, the inhibition is 107% in test [1], 100% in test [2] and 109% in test [3].
Regarding `Cc1ccccc1C1CCN(C2CCC(NC(=O)c3ccc(-c4cccs4)s3)CC2)CC1` (stereo not drawn), the inhibition was 2.14% in test [1], 1.24% in test [2] and 1.93% in test [3].
Turning to `CCOCCCn1c(=N)c(C(=O)NCc2ccc(OC)cc2)cc2c(=O)n3cccc(C)c3nc21`, the inhibition in test [1] amounted to 3.85%; in test [2], 5.36%; in test [3] it was 3.8%.
For the compound `O=C(/C=C/c1ccc(Cl)c(Cl)c1)NCCCCCN1CCC(c2c[nH]c3c(-c4ccccc4)cccc23)CC1`, the inhibition in test [1] was determined as 0.48%; in test [2], 4.3%; in test [3], 3.07%.
Consider `Cc1nc(N)nc(N)c1C#CC1CCCC1`, for which the inhibition in test [1] turned out to be 5.81%; in test [2], 6.82%; in test [3] it was 2.76%.
As to `O=C(/C=C/c1ccc(Cl)c(Cl)c1)NCCCCCCN1CCN(C(=O)Nc2ccc(F)c(Cl)c2)CC1`, the inhibition amounted to 13.8% in test [1], 11.5% in test [2] and 14.1% in test [3].
The corresponding values for `c1ccc(Oc2ccc(Nc3ccnc4ccc(-c5ccccn5)cc34)cc2)cc1` are 2.62%, 4.16% and 3.02%.
For the compound `Cc1ccc(O)cc1Nc1ccnc2cc(-c3csc(CNCCN4CCOCC4)n3)ccc12`, the inhibition in test [1] worked out at 1.41%; in test [2], 0.86%; in test [3] it was 1.37%.
`O=C(NCCCNc1nc2ccccc2[nH]1)c1cccc(OC(F)(F)F)c1`: the figures for the inhibition in test [1], in test [2] and in test [3] were 2.27%, -0.62% and 1.46%, respectively.
The corresponding values for `CC1(C)NC(N)=NC(=N)N1OCCCOc1cccc(Cl)c1` are 3.04%, 5.38% and 2.82%.
For the compound `O=C(OCc1ccccn1)c1nc2ccccc2[nH]1`, the inhibition in test [1] was 0.81%; in test [2] it was 2.57%; in test [3] it was 0.92%.
With `CC(C)(CNC(=O)/C=C/c1ccc(C(F)(F)F)cc1)CNc1cc(=O)c2ccccc2[nH]1`, the inhibition in test [1] was 1.07%; in test [2], -1.76%; in test [3], 1.66%.
As to `CC(=O)Nc1ccc(C(=O)Nc2ccc(-c3csc(-c4nc5ccccc5[nH]4)c3)cc2)cn1`, the inhibition in test [1] was determined as 1.44%; in test [2], 1.57%; in test [3] it was 0.75%.
As for `CS(=O)(=O)c1ccc(CCNCc2ccc(-c3ccc(CN(C(=O)C4CCCC4)C4CCN(Cc5ccccc5)CC4)cc3)nc2)cc1`, the inhibition was 0.69% in test [1], 0.71% in test [2] and -2.64% in test [3].
As to `COc1cc(NCCCNCc2cn(Cc3cc(Br)cc(Br)c3)c3ccccc23)nc2ccccc12`, the inhibition in test [1] was 4.87%; in test [2], 1.54%; in test [3], 2.54%.
The like results for `COc1cc(F)c2ncc(Cl)c([C@@H](O)CN3CCC(NCc4ccc5c(n4)NC(=O)CO5)CC3)c2c1` were, in that order, 6.57%, 3.3% and 2.71%.
As to `CN(C)C(=O)C(CC(=O)NCc1ccccc1Cl)N(C)C.CN(C)C(=O)CC(C(=O)NCc1ccccc1Cl)N(C)C` (stereo not drawn), the inhibition worked out at 3.97% in test [1], 4.82% in test [2] and 4.89% in test [3].
For the compound `Cc1cccc2nc(-c3cccc(-c4cccc(CNCCNC(=O)c5ccnn5C)c4)c3)[nH]c12`, the inhibition in test [1] is -1.89%; in test [2], -1.71%; in test [3], -2.41%.
Take `COc1ccc(CSC2CCCCC23NC(=S)NC3=S)cc1` (stereo not drawn): the inhibition in test [1] was determined as 4.42%; in test [2] it was 1.41%; in test [3], 3.2%.
With `Cc1cccc(C(O)CNc2ccnc(Nc3cccc(-c4csc(C)n4)c3)n2)c1` (stereo not drawn), the inhibition amounted to 3.68% in test [1], 4.04% in test [2] and 2.54% in test [3].
`CC(=O)Nc1ccc(CN2CCCN(c3cc(NC(=O)c4cccc(C)c4)ccn3)CC2)cc1`: the inhibition in test [1] turned out to be 8.6%; in test [2] it was 11.9%; in test [3], 10.9%.
With `CC(=O)Nc1ncc(C(=O)Nc2cccc(-c3cccc(-c4nc5cc(F)ccc5[nH]4)c3)c2)s1`, the inhibition in test [1] amounted to 1.74%; in test [2] it was 2.62%; in test [3], 1.65%.
On to `O=C(/C=C/c1ccc(Cl)c(Cl)c1)NCCCCCCN1CCN(C(=O)Nc2cc(Cl)nc(Cl)c2)CC1`, for which the inhibition turned out to be 2.96% in test [1], 2.93% in test [2] and 2.49% in test [3].
As for `COC(=O)c1cccc(CNCc2ccc(-c3ccc(-c4nc5cc(F)ccc5[nH]4)s3)cc2)c1`, the inhibition in test [1] is 2.57%; in test [2], 0.36%; in test [3], 1.42%.
The like results for `COc1ccccc1NC(=O)Nc1cccc(-c2ccc(-c3nc4cccc(C)c4[nH]3)s2)c1` were, in that order, 3.95%, 6.34% and 3.94%.
Turning to `O=[N+]([O-])c1cccc(CNC2CCN(Cc3ccc4ccccc4c3)CC2)c1`, the results for the inhibition in test [1], in test [2] and in test [3] were 19%, 12.4% and 10.9%, respectively.
